Bioassay records deposited in PubChem BioAssay by National Center for Advancing Translational Sciences (NCATS).
Rows were chosen to be rich in hits. Some 19% of all compounds tested hit in one or more screens of this group.
ELG1 repair inh: qHTS screen for small molecules that inhibit ELG1-dependent DNA repair in human embryonic kidney (HEK293T) cells expressing luciferase-tagged ELG1; Potency, µM (series often up to 46.1 µM), for inactives: at the highest dose activity change, negative = inhibition, usual class: inhibitors; HEK293T ELG1-luciferase reporter, luminescence, 16 h; DNA damage induced by 5-fluorouridine; 330,000 tested, 2.3% active; note: potency is the fitted concentration of half-maximal effect; nearly all actives have a fitted effect of over 55% in size
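In this reporter screen, reduction of luminescence relative to DMSO vehicle indicated activity. Compounds and 5-fluorouridine were added together to 2,000 cells per well, incubated for 16 hr at 37 °C, then developed with ONE-Glo.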
IL1B secr inh: qHTS for Inhibitors of Inflammasome Signaling: IL-1-beta AlphaLISA Primary Screen; THP-1 LPS/ATP IL-1B secretion, AlphaLISA, 16 h; stronger effect = lower value; activity change, % at 57.5 µM; 360,000 tested, 4.7% active; in the data active = activity change below about -50%; inconclusive = mostly about -30% to -49%
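Secreted IL-1B measured by AlphaLISA bead assay after 16 h compound exposure of THP-1 cells; compounds (final up to 57.5 uM) added 1 h before LPS (250 ng/mL) and ATP (1.25 mM) stimulation; lower signal means less secretion.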
DT40 TDP1 no CPT: qHTS for Inhibitors of human tyrosyl-DNA phosphodiesterase 1 (TDP1): qHTS in cells in absence of CPT. DT40 Tdp1-/- hTDP1 cells, no CPT, ATP luminescence, 48 h. Potency, µM (highest dose often 46.2 µM), for the others: top-dose activity change, negative = growth inhibition, actives largely listed as inhibitors. 420,000 tested, 15% active. AID 686978, 2013; note: potency is the fitted concentration of half-maximal effect; nearly all actives have a fitted effect of over 55% in size
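Growth of hTDP1-complemented DT40 Tdp1-knockout cells is measured by ATP luminescence after at least 48 hr compound exposure at 37 °C, with DMSO substituting for the 20 nM CPT used in the parallel screen.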
HT1080 IDH1KD tx: qHTS for induction of synthetic lethality in tumor cells producing 2HG: qHTS for the HT-1080-IDH1KD cell line | HT-1080 IDH1 knockdown viability, ATP luminescence, 48 h | 360,000 tested, 2% active | Potency, µM (titrated, usually from 46.1 µM), without a hit: at the top dose activity, negative = toxicity, most hits filed as cytotoxic;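 note: potency is the fitted concentration of half-maximal effect; 0% = DMSO wells and -100% = cell-free medium wells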
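Cytotoxicity counter-line: IDH1KD HT-1080, 48 h, CellTiter-Glo. Curves classed by r2, magnitude and activity.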
HT1080-NT tox: qHTS for induction of synthetic lethality in tumor cells producing 2HG: qHTS for the HT-1080-NT fibrosarcoma cell line. HT-1080-NT fibrosarcoma viability, CellTiter-Glo ATP luminescence, 48 h. Potency, µM (highest dose often 46.1 µM), inactives show at the highest dose activity, negative = less viability, hits mostly cytotoxic. 360,000 tested, 1.6% active;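 note: NT is the 2HG producing partner of a matched IDH1 knockdown line; potency is the fitted concentration of half-maximal effect; 0% = DMSO-treated cells and -100% = media-only wells without cells; nearly all actives have a fitted effect of over 55% in size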
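HT-1080-NT fibrosarcoma cells (2HG-overproducing), 750 cells/well in RPMI with 5% FBS, dosed after 2 h and incubated 48 h at 37C. CellTiter-Glo luminescence normalized to DMSO and no-cell wells; concentration-response curves fitted and classed.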
TDP1 cell CPT: qHTS for Inhibitors of human tyrosyl-DNA phosphodiesterase 1 (TDP1): qHTS in cells in presence of CPT | chicken DT40 Tdp1-/-;hTDP1 cells + 20 nM CPT, ATP luminescence, 48 h | Potency, µM (top dose mostly 46.2 µM), for the others: at the highest dose activity change, negative = growth inhibition, actives largely listed as inhibitors | 420,000 tested, 12% active | AID 686979, 2013; note: potency is the fitted concentration of half-maximal effect; nearly all actives have a fitted effect of over 55% in size
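Chicken DT40 Tdp1-/- cells complemented with human TDP1, 400 cells/well, exposed to compounds plus 20 nM camptothecin for at least 48 h at 37 C; viability read as ATP content by CellTiter-Glo luminescence.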
* = called active by the depositor; i = inactive; ? = inconclusive; / = no result given; [ ] = dose if it differs, or a comment. Unless noted, calls come from the whole dose curve; as a rule, active = well fitted curve in the direction sought with a large enough effect; inconclusive = small, poorly fitted or top-dose-only effect, or another doubt; inactive = no such curve, though single readings can be large; an effect the other way counts as inactive or inconclusive. Unless noted, % is set by controls: 0 for no effect and ±100 for the full control effect.

SMILES | ELG1 repair inh | IL1B secr inh | DT40 TDP1 no CPT | HT1080 IDH1KD tx | HT1080-NT tox | TDP1 cell CPT
CC1(C)CC(=O)C2=C(C1)OC(N)=C([N+](=O)[O-])C2c1ccc(C#N)s1 (centres undefined) | 4% | ? | ? | -11% | -2% | 21µM*
CCN(CC)S(=O)(=O)c1ccc(C(=O)O)cc1 | ? | 1 | 23% | -4% | -2% | -12%
Cn1cccc1CN1CCN(C(=O)COc2ccccc2)CC1 | ? | 4 | -28% | 2% | 6% | -8%
Cc1cccc(C)c1-n1nnnc1C(C1CC1)N1CCC2(CC1)C(=O)NCN2c1ccccc1 (centres undefined) | / | -28 | 15µM* | ? | ? | 16µM*
COc1ccc(CN2Cc3cnnn3-c3ccccc3C2c2ccccc2)cc1 (centres undefined) | / | 6 | 16µM* | ? | ? | 16µM*
COc1ccccc1-n1c(-c2ccccc2Br)nc2ccccc2c1=O | -15% | 1 | 18µM* | -2% | -21% | 23µM*
O=C(c1ccccc1)N1CCC2(CC1)OCCO2 | 1% | 1 | 6% | 15% | 18% | 10%
O=C1c2cccc(N3CCNCC3)c2C2CCCCN12 (centres undefined) | / | -17 | ? | 15% | 4% | ?
COc1ccccc1Cc1c(-c2ccc(C)cc2)nc2cc(C)c(Br)c(C)n12 | / | 38 | 16µM* | -18% | -19% | 21µM*
Cc1nc(SCc2c(Cl)cccc2Cl)nc(OC(=O)N(C)C)c1C | -1% | -11 | ? | -6% | -2% | -37%
Cc1cc2c(C(C)C)c(O)c(O)c(C=O)c2c(O)c1-c1c(C)cc2c(C(C)C)c(O)c(O)c(C=O)c2c1O | -5% | / | 5.8µM* | / | / | 5.8µM*
Cc1nc2ccc(Cl)cc2c(-c2ccccc2)c1C(=O)O | 6% | -2 | ? | 0% | 0% | ?
C[C@H]1O[C@@H](O[C@H]2CC[C@@]3(C)[C@H](CC[C@@H]4[C@@H]3C[C@@H](O)[C@]3(C)[C@@H](C5=CC(=O)OC5)CC[C@]43O)C2)C[C@H](O)[C@@H]1O[C@H]1C[C@H](O)[C@H](O[C@H]2C[C@H](O)[C@H](O[C@@H]3O[C@H](CO)[C@@H](O)[C@H](O)[C@H]3O)[C@@H](C)O2)[C@@H](C)O1 | / | / | 0.94µM* | / | / | 1.3µM*
c1cc(OCCN2CC2)ccn1 | / | 14 | 7.3µM* | -13% | -6% | 3.3µM*
Oc1ccc(CCNCc2cc3c(cc2Br)OCO3)cc1 | / | ? | 29µM* | -29% | -6% | ?
CCOP(=O)(c1ccccc1)C(O)c1ccc([N+](=O)[O-])cc1 (centres undefined) | ? | 3 | 1% | -15% | -4% | 7%
COC(=O)c1ccc(COC(=O)c2nn(C)c(=O)c3ccccc23)cc1 | 4% | 19 | ? | 4% | 5% | ?
Cn1c(SCC(=O)Nc2ccccc2F)nc2c([nH]c3ccccc32)c1=O | / | / | 18µM* | / | / | 15µM*
CN1CCN(c2cc3c(nn2)Oc2ccccc2N3C)CC1 | / | / | ? | / | / | 8%
C#CCN(C)[C@H](C)Cc1ccccc1 | / | 20 | 9% | 12% | 23% | -11%
Cc1ccc(OCC(=O)N2CCN(CCc3ccncc3)CC2)cc1 | / | / | -9% | / | / | -18%
CN1CCCN(C(=O)COc2ccccc2)CC1 | 17% | 12 | 9% | 11% | 18% | -6%
O=C(/C=C/c1ccccc1)C1C(=O)c2ccccc2C1=O | ? | 1 | 4.6µM* | -2% | 3% | 3.7µM*
CS(=O)(=O)c1ccc(C2=C(CNC(=O)c3cccs3)[C@H]3CC[C@@H](C2)N3Cc2ccco2)cc1 | / | -2 | -13% | -3% | 1% | -4%
COc1cc2c(cc1O)CC[C@@H]1[C@@H]2CC[C@]2(C)[C@@H](O)CC[C@@H]12 | / | -11 | 4.6µM* | ? | ? | 1.8µM*
SMILES | ELG1 repair inh | IL1B secr inh | DT40 TDP1 no CPT | HT1080 IDH1KD tx | HT1080-NT tox | TDP1 cell CPT
O=C(O)[C@@H]1CSC(c2cccnc2)N1 (some centres undefined) | / | / | -14%[9.04 µM] | / | / | 7%[9.04 µM]
CC(C)OP(=O)(OC(C)C)C(Nc1ccccc1)c1cccc2c1OCO2 (centres undefined) | ? | -19 | ? | -2% | 2% | ?
COC1CCC(OC2CC(C3(C)CCC4(CC(O)C(C)C(C(C)/C=C(\C)C(=O)C(C)CC(C)C(=O)O)O4)O3)OC3(OC(C4OC(O)(CO)C(C)CC4C)CC3C)C2C)OC1C (centres undefined) | / | -54* | 0.15µM* | 3.7µM* | 13µM* | 0.15µM*
Cc1cc(Cl)ccc1C(=O)C1CCCN(C2CCSCC2)C1 (centres undefined) | -4% | -28 | 21µM* | -27% | -17% | 26µM*
C[C@H]1CCCC(=O)CCCCCc2cc(O)cc(O)c2C(=O)O1 | ? | 25 | 18µM* | ? | ? | ?
CC(C)(O)C1C2OC(=O)C1C1(O)CC3OC34C(=O)OC2C14C (centres undefined) | / | 13 | 7% | 0% | -13% | -1%
O=C(Nc1ccc2oc(-c3ccccc3F)nc2c1)c1ccc2c(c1)OCCO2 | ? | -54* | 15µM* | ? | 13µM* | 10µM*
O=C(O)c1ccccc1NC(=O)N1C[C@H]2C[C@@H](C1)c1cccc(=O)n1C2 | 22% | 11 | 7% | 3% | 2% | 14%
Cc1c(-c2cccc(Cl)c2)nc2ccccc2c1C(=O)N1CCC2(CC1)OCCO2 | -27% | i | ? | ? | -8% | 21µM*
CC(C)(O)[C@@H]1[C@H]2OC(=O)[C@@H]1[C@]1(O)C[C@H]3O[C@]34C(=O)O[C@H]2[C@@]14C (tested in a mixture with another compound) | / | / | 1% | / | / | 6%
COC(=O)C1=C(c2ccc(S(C)(=O)=O)cc2)C[C@@H]2CC[C@H]1N2C(=O)NC1CCCCC1 | / | -4 | -25% | 15% | 11% | -18%
CC1CC(C)CC(C)C(O)C(C#N)=CC=CCC(C2CCCC2C(=O)O)OC(=O)CC(O)C(C)C1 (centres undefined) | / | -103* | 0.1µM* | 0.18µM* | 0.0092µM* | 0.0082µM*
CCCCN(Cc1ccccc1)C1CCN(CCc2ccccc2)CC1 | -18% | -65* | ? | ? | ? | ?
